The structures appear in SMILES notation. Records with an inconclusive call do not appear. Activity calls are given as the source filed them. Unless noted, calls follow the shape of the full dose curve.

Test [1] concerns the target Thyrotropin receptor (Homo sapiens) (UniProt P16473). Description: qHTS assay to identify small molecule agonists of the thyroid stimulating hormone receptor (TSHR) signaling pathway (AID 1224843). Also: nearly all actives have a fitted effect of over 45% in size. The procedure, abridged: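 Agonist activity read as cAMP rise via d2/cryptate HTRF competition, 1 h room-temperature detection, in HEK293 cells expressing TSHR. Fifteen-point titrations, each run in triplicate, with a 30 min room-temperature incubation beforehand.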
In general terms: qHTS replaces the single test concentration by a dilution series.

The nature of test [2]: qHTS assay to identify small molecule agonists of the hypoxia (HIF-1) signaling pathway - cell viability counter screen (AID 1224844). Also: nearly all actives have a fitted effect of over 50% in size. The method, boiled down:
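In this counter screen, HRE-bla ME-180 cell viability after 17 hrs of compound exposure at 37C was read by CellTiter-Glo luminescence, multiplexed with the beta-lactamase reporter measurement.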

Test [3] in a line: qHTS assay to identify small molecule agonists of H2AX (AID 1224845; active = well fitted activation curve with a large enough effect in the signal ratio in the repeat runs, not every such curve was filed as active; the % refers to the signal ratio). The method, boiled down: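 Phospho-H2AX Ser139 measured by HTRF (ex 320 nm; em 665 and 620 nm) after 24 hr antibody incubation. Compounds, 15 concentrations, 0.76% DMSO, were applied to CHO-K1 cells for 3hr at 37C before lysis.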
Test [4] can be described thus: qHTS assay to identify small molecule agonists of the hypoxia (HIF-1) signaling pathway (AID 1224846; active = well fitted activation curve with a large enough effect in the signal ratio in the repeat runs, not every such curve was filed as active; the % refers to the signal ratio). The method, boiled down: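 ME-180 HRE-bla reporter cells; compounds in DMSO, 17 h at 37C; read-out beta-lactamase via CCF4-AM FRET.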
Test [5] in a line: qHTS assay to identify small molecule agonists of H2AX - cell viability counter screen (AID 1224847).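 Also: wild-type CHO-K1 cells; top concentration of the series differs between compounds; nearly all actives have a fitted effect of over 30% in size.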 The procedure, abridged:
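After overnight plating of 1000 CHO-K1 cells per well, a 15-concentration compound series was applied for 3 hr at 37C. Luminescence from CellTiter-Glo, read following 30 min at room temperature, reflected cell viability.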

Test [6] in a line: qHTS assay to identify small molecule antagonists of the estrogen related receptor (ERR) signaling pathway from Tox21 library (AID 1224848; active = well fitted curve in the direction sought with a large enough effect in the repeat runs; an effect the other way counts as inactive or inconclusive; also: nearly all actives have a fitted effect of over 50% in size). The procedure, abridged: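 Luciferase luminescence (ONE-Glo, 30 min room temperature) was the read-out. Cells of the NTP-supplied ERR line, 2,000 per well, were given 6 h at 37 C before compound addition in DMSO and 18 h exposure at 37 C.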

A short description of test [7]: qHTS assay to identify small molecule agonists of the estrogen related receptor (ERR) signaling pathway from Tox21 library (AID 1224849). Also: nearly all actives have a fitted effect of over 15% in size. The method, boiled down:
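Luciferase activity in ERR pathway reporter cells served as the agonist readout; exposure lasted 18 h at 37 C, with ONE-Glo detection after 30 min at room temperature.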

Test [8] in a line: qHTS RealTime-Glo MT Cell Viability Assay in HEK293 cells - 32 hour (AID 1224868; active = well fitted curve in the direction sought with a large enough effect in the repeat runs; an effect the other way counts as inactive or inconclusive; also: top concentration of the series differs between compounds; nearly all actives have a fitted effect of over 50% in size). The method, boiled down: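 Homogeneous bioluminescent viability format in HEK293 cells (600 cells/well). Following 5 h at 37 C/5% CO2, 23 nL compound was pintooled; the signal was measured repeatedly during 40 h incubation.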
Test [9] is described as follows: A CellTox Green Cytotoxicity Assay to monitor cytotoxicity in HEK293 cells - 0 hour (AID 1224869; active = well fitted curve in the direction sought with a large enough effect in the repeat runs; an effect the other way counts as inactive or inconclusive; also: nearly all actives have a fitted effect of over 50% in size). The procedure, abridged: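 Real-time, in one plate: 600 HEK293 cells/well with dead-cell DNA dye, pinned compound after 5 h, 37 C incubation over 40 h; viable cells give no appreciable fluorescence.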
Test [10] in a line: qHTS RealTime-Glo MT Cell Viability Assay in HepG2 cells - 24 hour (AID 1224867; active = well fitted curve in the direction sought with a large enough effect in the repeat runs; an effect the other way counts as inactive or inconclusive; also: nearly all actives have a fitted effect of over 50% in size; also: potency is read from the fitted curve at half-maximal effect). The method, boiled down:
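Cell number in HepG2 cultures estimated from NanoLuc luminescence generated by metabolic reduction of a prosubstrate by living cells. The homogeneous, nonlytic format allowed repeated reads at 0, 8, 16, 24, 32 and 40 h of compound exposure.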

Thyrotropin receptor (Homo sapiens), sequence (P16473 whole entry, looked up): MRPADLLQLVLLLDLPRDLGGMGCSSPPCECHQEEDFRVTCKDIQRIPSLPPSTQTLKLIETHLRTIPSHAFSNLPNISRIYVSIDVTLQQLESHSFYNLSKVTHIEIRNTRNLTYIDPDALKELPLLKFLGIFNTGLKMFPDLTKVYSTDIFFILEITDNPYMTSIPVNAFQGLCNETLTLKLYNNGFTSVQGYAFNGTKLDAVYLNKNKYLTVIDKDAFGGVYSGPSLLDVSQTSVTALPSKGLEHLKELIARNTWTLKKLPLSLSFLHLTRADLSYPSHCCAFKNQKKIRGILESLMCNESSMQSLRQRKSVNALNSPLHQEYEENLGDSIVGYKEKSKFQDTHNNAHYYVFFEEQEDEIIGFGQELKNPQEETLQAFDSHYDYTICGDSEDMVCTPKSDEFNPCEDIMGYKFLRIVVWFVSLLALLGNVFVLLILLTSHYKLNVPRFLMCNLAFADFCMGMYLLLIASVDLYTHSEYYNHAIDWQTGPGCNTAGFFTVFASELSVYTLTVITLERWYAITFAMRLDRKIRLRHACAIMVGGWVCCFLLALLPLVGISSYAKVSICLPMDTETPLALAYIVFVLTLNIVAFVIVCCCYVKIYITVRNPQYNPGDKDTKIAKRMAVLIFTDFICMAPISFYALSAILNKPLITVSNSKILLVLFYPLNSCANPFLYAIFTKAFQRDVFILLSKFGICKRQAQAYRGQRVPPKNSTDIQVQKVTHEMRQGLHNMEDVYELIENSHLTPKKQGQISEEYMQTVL

`O=C(O)CCCCCCCCC(=O)O`: the compound was called inactive in test [1], in test [2], in test [3], in test [4], in [5] and in [6]. The call in test [7] and in [9] was inactive. For the same compound, the Potency entry in [8] was “inactive”.

With `CCCOC(=O)c1ccccc1`, the compound was classed as inactive in test [1], in test [2], in test [3], in test [4], in test [5] and in test [6]. In addition, the result in test [7] and in [9] was inactive. Further, the Potency result in [10] and in [8] was “inactive” each time.

For `CCOCC(=O)O`, the compound was called inactive in test [1], in test [2], in test [3], in test [4], in test [5] and in [6]. The call in test [7] and in test [9] was inactive. Moreover, the Potency result in [10] and in test [8] was “inactive” in each case.

On to `CC(=O)OCCOC(C)=O`, for which the compound was classed as inactive in test [1], in [2], in test [3], in test [4] and in [5]. The Potency result in test [10] and in [8] was “inactive” throughout.

On to `COc1ccc(C)cc1N`, for which the result in test [1], in [2], in test [3], in [4] and in test [5] was inactive. Also, the Potency entry in test [10] and in test [8] was “inactive” throughout.

Consider `CCO[Si](CCCN)(OCC)OCC`, for which the compound was called inactive in test [1], in test [2], in test [3], in test [4], in test [5] and in test [6]. For the same compound, in test [7], the compound was classed as inactive. In addition, the Potency entry in [10] and in test [8] was “inactive” each time.

For `CCNc1ccccc1`, the call in [1], in test [2], in test [3], in [4] and in test [5] was inactive. Further, the Potency entry in test [10] and in [8] was “inactive” in each case.

As for `COCCOC(=O)c1ccccc1C(=O)OCCOC`, the call in test [1], in test [2], in test [3], in test [4] and in test [5] was inactive. For the same compound, the Potency result in [10] and in test [8] was “inactive” throughout.

On to `CC(=O)CC(C)(C)O`, for which the compound was called inactive in test [1], in test [2], in [3], in test [4], in test [5] and in test [6]. Further, in [7], the outcome was inactive. Moreover, the Potency result in [10] and in test [8] was “inactive” throughout.

Regarding `CC1(C)NC(=O)NC1=O`, the outcome in test [1], in test [2], in [3], in test [4], in [5] and in [6] was inactive. In addition, in test [7], the result was inactive. Moreover, the Potency result in test [10] and in [8] was “inactive” throughout.

As for `O=S(=O)(O)c1ccccc1`, the compound was classed as inactive in [1], in test [2], in test [3], in test [4], in test [5] and in test [6]. Besides, the call in test [7] was inactive. The Potency result in test [10] and in test [8] was “inactive” in each case.

In the case of `O=C(O)Cn1c(=O)n(Cc2ccc(Br)cc2F)c(=O)c2ccc(Cl)cc21`, the compound was classed as inactive in test [1], in test [2], in [3], in test [4], in [5] and in test [6]. The compound was classed as inactive in [7] and in test [9]. Further, the Potency in test [10] was 38.9 µM (active).

Turning to `CCCCCCCO`, the result in [1], in test [2], in test [3], in test [4], in [5] and in test [9] was inactive. The Potency result in [8] was “inactive”.

With `O=[N+]([O-])c1ccc2nc[nH]c2c1`, the compound was called inactive in [1], in [2], in [3], in test [4] and in [5]. Further, the Potency entry in test [10] and in test [8] was “inactive” in each case.

In the case of `O=C(OCC1CCC2OC2C1)C1CCC2OC2C1` (stereo not drawn), the compound was classed as inactive in test [1], in [2], in test [3], in test [4], in [5] and in [9]. The Potency entry in test [10] and in test [8] was “inactive” each time.

For the compound `CN(C)c1ccc(O)c2c1C[C@H]1C[C@H]3[C@H](N(C)C)C(=O)C(C(N)=O)=C(O)[C@@]3(O)C(=O)C1=C2O`, the compound was classed as inactive in test [1], in [2], in test [3], in [4], in test [5] and in test [9]. The Potency entry in test [10] and in test [8] was “inactive” each time.

As for `Brc1ccc(Br)c(Br)c1`, the compound was called inactive in [1], in test [2], in [3], in [4], in test [5] and in test [9]. The Potency entry in test [10] and in [8] was “inactive” throughout.

As for `C=CCc1ccc(OC)c(OC)c1`, the call in test [1], in [2], in test [3], in test [4], in test [5] and in test [9] was inactive. Moreover, the Potency result in [10] and in test [8] was “inactive” each time.

For the compound `CCCCCCCCCCN`, the outcome in [1], in test [2], in test [3], in test [4], in test [5] and in test [9] was inactive. The Potency result in test [8] was “inactive”.

As to `CCOCCOCCOCCO`, the compound was classed as inactive in test [1], in test [2], in test [3], in test [4], in test [5] and in test [9]. The Potency entry in test [10] and in [8] was “inactive” throughout.

On to `C[Si]1(C)O[Si](C)(C)O[Si](C)(C)O[Si](C)(C)O1`, for which the compound was called inactive in test [1], in test [2], in test [3], in test [4], in [5] and in [9]. Moreover, the Potency result in test [10] and in [8] was “inactive” each time.

For `COC(=O)CCCC(=O)OC`, the compound was called inactive in test [1], in test [2], in test [3], in [4], in test [5] and in test [9]. Further, the Potency entry in test [8] is “inactive”.

In the case of `c1ccc(Oc2ccccc2)cc1`, the compound was called inactive in test [1], in test [2], in test [3], in test [4] and in test [5]. Besides, the Potency result in test [8] is “inactive”.

Turning to `O=C(O)/C=C/C(=O)O`, the outcome in [1], in [2], in test [3], in test [4] and in [5] was inactive. Besides, the Potency result in test [10] and in test [8] was “inactive” each time.

Turning to `c1ccc2c(c1)Cc1ccccc1-2`, the call in [1], in test [2], in test [3], in test [4], in test [5] and in [9] was inactive. In addition, the Potency result in test [10] and in test [8] was “inactive” throughout.

In the case of `Nc1ccc(Cl)c(N)c1`, the result in test [1], in test [2], in test [3], in test [4], in [5] and in test [9] was inactive. Also, the Potency entry in test [10] and in test [8] was “inactive” each time.

Take `CC(C)CC(C)O` (stereo not drawn): the compound was called inactive in test [1], in test [2], in test [3], in [4] and in test [5]. The Potency result in test [8] was “inactive”.
